The source made the active and inactive calls.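 Rule for the calls, unless noted: active = compound that reduces growth-factor-driven endothelial tube area in a mixed cell culture, no cutoff stated; inactive = the rest.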
What was measured:
[1] = stimulators of nuclear beta-catenin in C2C12, primary screen, imaging, WNT3A-conditioned medium, mouse C2C12, NPC library (AID 1117326; in the data active = nuclear beta-catenin stimulation mostly above about 4.2%, no sharp cut-off; inactive = mostly below about 10%); conditions: stronger effect = higher value
[2] = stimulators of insulin release from INS-1E, primary screen, cell-based, 5 mM glucose, NPC library (AID 1117329;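 active = compound raises insulin release from rat beta cells at 5 mM glucose, no numeric limit stated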); conditions: rat INS-1E insulin secretion, at 10 µM, stronger effect = higher value
[3] = growth inhibition of GSK3B-pretreated HCT116 cells – cell-based, CellTiter-Glo, 0.2 to 20 µM (AID 1117336;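 active = compounds lowering colon cancer cell viability after pretreatment blocking the GSK3B kinase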); conditions: HCT116 viability after GSK3B inhibitor, at 20 µM, stronger effect = higher value
[4] = inhibition of endothelial tube formation, primary screen, imaging, VEGF stimulated, CD31 staining, tube area, NPC library (AID 1117340); conditions: VEGF-stimulated ADSC/ECFC co-culture, at 10 µM, stronger effect = higher value
[5] = glucagon-like peptide 1 release enhancers, primary assay, NCI-H716 cell line, NPC library (AID 1117341;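 active = compound raises GLP1 secretion from the human gut endocrine cells, with no numeric limit stated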); conditions: NCI-H716 cells, at 10 µM, stronger effect = higher value
[6] = HCT116 colon cancer cell growth inhibition, primary screen, CellTiter-Glo luminescence, NPC library (AID 1117342;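 active = compounds that lower survival of HCT116 colon cancer cells in the luminescence readout, no numeric limit stated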); conditions: at 20 µM (top of the series)
[7] = CellTiter-Glo luminescent readout of SW480 viability loss, NPC library primary (AID 1117343;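 active = compounds that lower viability of the colon cancer cells in the luminescence readout, with no numeric limit stated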); conditions: CellTiter-Glo luminescence; at 20 µM (top of the series)
[8] = decreased DLD-1 cellular survival, CellTiter-Glo luminescent readout, NPC compound collection, primary HTS (AID 1117346;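 active = compounds that lower survival of DLD-1 colon cancer cells in the luminescence readout, no cutoff given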); conditions: DLD-1 viability, CellTiter-Glo luminescence; at 20 µM (top of the series)
[9] = kinase inhibitors against Plasmodium liver-stage infection, cell-based, known kinase inhibitor set, luminescence, hepatoma host viability (AID 624392; call rule not given here;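 note: infected cells incubated roughly two days before readout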); conditions: Plasmodium liver stage in hepatoma cells, luciferase luminescence, concentration not given here; liver cell % of control: measured here: host liver cell viability; parasite % of control: stronger effect = lower value
[10] = modulators of glucocorticoid suppression of NF-kB, cell-based, luciferase, IL-1B stimulus, dexamethasone (AID 624486; call rule not given here;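 for percent of negative control (+Dex): 100% = mean signal of vehicle control wells on the plate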); conditions: NF-kB luciferase reporter, IL-1B + dexamethasone, luminescence; percent of negative control (+Dex): actives lie on both sides, concentration not given here; z-score: measured here: IL-1B alone, no Dex
[11] = kinase inhibitors altering Pseudomonas killing of worms, whole organism (AID 651566; call rule not given here;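 note: tested at 14 µM; sign flipped so higher z means a lower ratio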); conditions: C. elegans killed by P. aeruginosa, survival ratio
[12] = activators of macrophage pro-inflammatory response, cell-based, murine, luminescence (AID 652131; call rule not given here); conditions: murine macrophage pro-inflammatory reporter, stronger effect = higher value
[13] = molecular target: Cellular tumor antigen p53 (Homo sapiens) (UniProt P04637); test: kinase inhibitors altering GFP-p53 stability in HPV16-positive cells, imaging, known kinase inhibitor set, EGFP/DsRed ratio (AID 1053116; call rule not given here;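 note: cells exposed to compounds for 24 h at 37 °C before reading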); conditions: stronger effect = higher value; EGFP object count: measured here: GFP-p53 positive objects count
Cellular tumor antigen p53 (Homo sapiens), sequence (P04637 whole entry, looked up): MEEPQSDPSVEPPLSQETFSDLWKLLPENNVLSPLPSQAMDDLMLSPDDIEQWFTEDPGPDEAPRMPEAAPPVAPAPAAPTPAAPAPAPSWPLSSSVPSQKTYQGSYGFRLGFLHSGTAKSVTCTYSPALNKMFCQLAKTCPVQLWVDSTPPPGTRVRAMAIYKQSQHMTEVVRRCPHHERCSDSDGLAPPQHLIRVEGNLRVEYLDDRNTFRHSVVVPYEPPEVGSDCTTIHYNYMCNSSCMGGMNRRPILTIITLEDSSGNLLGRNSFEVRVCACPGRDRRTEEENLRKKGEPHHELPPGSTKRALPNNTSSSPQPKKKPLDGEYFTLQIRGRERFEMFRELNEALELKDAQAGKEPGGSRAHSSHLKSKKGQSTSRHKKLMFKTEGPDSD

[14] = IRF3 reporter activation in THP-1 macrophages, cell-based, PMA-stimulated THP-1, luminescence (AID 1053176; call rule not given here); conditions: PMA-differentiated THP-1, IRF3 reporter luminescence; stronger effect = higher value
[15] = survival rescue of mitochondrial mutant cells in low glucose, primary screen, MELAS cybrids, Rieske KO mouse fibroblasts, CellTiter-Glo (AID 1508586;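 active = mean z-score across replicates of 1.96 or higher in either the MELAS or the Rieske mutant cell line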;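 note: z relative to plate mean and SD of compound and empty wells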)

CC(=O)O[C@H]1C[C@H](O[C@H]2[C@@H](O)C[C@H](O[C@@H]3[C@@H](O)C[C@H](O[C@H]4CC[C@@]5(C)[C@H](CC[C@@H]6[C@H]5C[C@@H](O)[C@]5(C)[C@@H](C7=CC(=O)OC7)CC[C@]65O)C4)O[C@@H]3C)O[C@@H]2C)O[C@H](C)[C@H]1O[C@@H]1O[C@H](CO)[C@@H](O)[C@H](O)[C@@H]1O
inactive: nuclear beta-catenin stimulation ([1]; at 10 µM) 1.6% | insulin secretion stimulation [2] 0.8% | GLP1 secretion stimulation [5] -0.9%
active: viability decrease [3] 73.3% | tube area decrease [4] 108% | inhibition of viability [6] 46.8% | viability decrease (inhibition) [7] 54.2% | viability decrease (inhibition) [8] 55.1%
0.9%: nuclear beta-catenin stimulation ([1]; stimulation, at 2 µM)

CNC(=O)Oc1cc(C)c(/C=C/c2cncc(C(=O)NC)c2)c(C)c1
inactive: parasite % of control [9] 110% | percent of negative control (+Dex) [10] 107% | z-score [11] -0.2 | z-score [12] -0.101 | EGFP/DsRed ratio [13] 0.0984 | fraction signal [14] -0.0105 | z-score ([15]; MELAS cybrid survival, CellTiter-Glo 48 h, stronger effect = higher value) -0.555
111%: liver cell % of control [9]
1: EGFP object count [13]
0.0985: z-score ([15]; Rieske KO mouse fibroblast survival, CellTiter-Glo 72 h)
1.96: z-score [10]

O=[N+]([O-])c1cc(I)c(O)c(I)c1
0.7%: nuclear beta-catenin stimulation ([1]; stimulation, at 2 µM)
active: viability decrease [3] 95% | tube area decrease [4] 106% | inhibition of viability [6] 93% | viability decrease (inhibition) [7] 101% | viability decrease (inhibition) [8] 98.8%
inactive: nuclear beta-catenin stimulation ([1]; at 10 µM) 18.4% | insulin secretion stimulation [2] 5.5% | GLP1 secretion stimulation [5] -1%

CCN(CC)N(O)N=O
0.7%: nuclear beta-catenin stimulation ([1]; stimulation, at 2 µM)
inactive: nuclear beta-catenin stimulation ([1]; at 10 µM) -1.2% | insulin secretion stimulation [2] -0.3% | viability decrease [3] 2.3% | tube area decrease [4] -3.9% | GLP1 secretion stimulation [5] -1.7% | inhibition of viability [6] -0.1% | viability decrease (inhibition) [7] -1.2% | viability decrease (inhibition) [8] -7.7%

Cn1cc(C2=C(c3cn(CCCNC(N)=N[N+](=O)[O-])c4ccccc34)C(=O)NC2=O)c2ccccc21
inactive: parasite % of control [9] 62.5% | percent of negative control (+Dex) [10] 102% | EGFP/DsRed ratio [13] 0.0481 | fraction signal [14] 0.0015
2.5: EGFP object count [13]
-0.575: z-score [10]
106%: liver cell % of control [9]

C[C@]12C=CC(=O)C=C1CC[C@@H]1[C@@H]2CC[C@@]2(C)[C@H]1CC[C@]2(C)O
inactive: nuclear beta-catenin stimulation ([1]; at 10 µM) 6.6% | insulin secretion stimulation [2] 1.5% | viability decrease [3] 38.6% | tube area decrease [4] 31.2% | GLP1 secretion stimulation [5] 4% | inhibition of viability [6] 29.9% | viability decrease (inhibition) [8] 17.9%
2.4%: nuclear beta-catenin stimulation ([1]; stimulation, at 2 µM)
active: viability decrease (inhibition) [7] 75.7%

O=C(Nc1ccc(Br)cc1)c1cc(Br)cc(Br)c1O
active: viability decrease [3] 98% | tube area decrease [4] 108% | inhibition of viability [6] 98.2% | viability decrease (inhibition) [7] 94.4% | viability decrease (inhibition) [8] 100%
0.4%: nuclear beta-catenin stimulation ([1]; stimulation, at 2 µM)
inactive: nuclear beta-catenin stimulation ([1]; at 10 µM) 28.9% | insulin secretion stimulation [2] -3% | GLP1 secretion stimulation [5] -3.5%

COc1ccc2c(C(=O)c3ccc(Cl)cc3)c(C)n(CC(=O)O)c2c1
-0.8%: nuclear beta-catenin stimulation ([1]; stimulation, at 2 µM)
inactive: nuclear beta-catenin stimulation ([1]; at 10 µM) -0.1% | insulin secretion stimulation [2] 1.05% | viability decrease [3] 13.7% | tube area decrease [4] -18.1% | GLP1 secretion stimulation [5] -0.1% | inhibition of viability [6] 8% | viability decrease (inhibition) [7] 22.3% | viability decrease (inhibition) [8] -3.8%

CN1C(=O)NC(=O)C(C)(C2=CCCCC2)C1=O (centres undefined)
0.7%: nuclear beta-catenin stimulation ([1]; stimulation, at 2 µM)
inactive: nuclear beta-catenin stimulation ([1]; at 10 µM) 1.5% | insulin secretion stimulation [2] -0.5% | viability decrease [3] -11.4% | tube area decrease [4] 0.1% | GLP1 secretion stimulation [5] 0.1% | inhibition of viability [6] -2.4% | viability decrease (inhibition) [7] 18.4% | viability decrease (inhibition) [8] -1.75%

CCN(CCO)CCn1c(Cc2ccccc2)nc2c1c(=O)n(C)c(=O)n2C
0%: nuclear beta-catenin stimulation ([1]; stimulation, at 2 µM)
inactive: nuclear beta-catenin stimulation ([1]; at 10 µM) -2% | insulin secretion stimulation [2] 3% | viability decrease [3] -6% | tube area decrease [4] 4.3% | GLP1 secretion stimulation [5] -5.3% | inhibition of viability [6] 6.4% | viability decrease (inhibition) [7] 15.1% | viability decrease (inhibition) [8] 4.2%

CC1(C)S[C@@H]2[C@H](N)C(=O)N2[C@@H]1C(=O)O
3%: nuclear beta-catenin stimulation ([1]; stimulation, at 2 µM)
inactive: nuclear beta-catenin stimulation ([1]; at 10 µM) 0.4% | insulin secretion stimulation [2] -0.3% | viability decrease [3] -4.5% | tube area decrease [4] 7.5% | GLP1 secretion stimulation [5] 0% | inhibition of viability [6] 2.1% | viability decrease (inhibition) [7] 6.9% | viability decrease (inhibition) [8] -4.4%

C1CN2CCC1CC2
inactive: nuclear beta-catenin stimulation ([1]; at 10 µM) 0.4% | insulin secretion stimulation [2] 1.5% | viability decrease [3] -7.5% | tube area decrease [4] 9.8% | GLP1 secretion stimulation [5] 6.5% | inhibition of viability [6] 4% | viability decrease (inhibition) [7] 4.8% | viability decrease (inhibition) [8] 3.1%
3.2%: nuclear beta-catenin stimulation ([1]; stimulation, at 2 µM)

O=C(O)CCCCCCNC1c2ccccc2CCc2ccccc21
inactive: nuclear beta-catenin stimulation ([1]; at 10 µM) -0.3% | insulin secretion stimulation [2] -0.2% | viability decrease [3] -7.3% | tube area decrease [4] -4.7% | GLP1 secretion stimulation [5] 0.3% | inhibition of viability [6] -9.4% | viability decrease (inhibition) [7] 13.9% | viability decrease (inhibition) [8] -13.1%
-1.4%: nuclear beta-catenin stimulation ([1]; stimulation, at 2 µM)

CC1=C(C(=O)O)N2C(=O)[C@@H](N)[C@H]2SC1
0.3%: nuclear beta-catenin stimulation ([1]; stimulation, at 2 µM)
inactive: nuclear beta-catenin stimulation ([1]; at 10 µM) -0.8% | insulin secretion stimulation [2] 0.4% | viability decrease [3] 9.7% | tube area decrease [4] -6.3% | GLP1 secretion stimulation [5] 4.2% | inhibition of viability [6] 13.3% | viability decrease (inhibition) [7] 33.8% | viability decrease (inhibition) [8] 21.2%

CC(C)=CC1C(C(=O)OCN2C(=O)C3=C(CCCC3)C2=O)C1(C)C (centres undefined)
active: viability decrease (inhibition) [7] 63%
inactive: nuclear beta-catenin stimulation ([1]; at 10 µM) 2.5% | insulin secretion stimulation [2] -1.8% | viability decrease [3] 34.8% | tube area decrease [4] 16% | GLP1 secretion stimulation [5] -0.5% | inhibition of viability [6] 38.2% | viability decrease (inhibition) [8] 5%
0.7%: nuclear beta-catenin stimulation ([1]; stimulation, at 2 µM)

CC(C)NCC(O)c1ccc([N+](=O)[O-])cc1 (centres undefined)
active: viability decrease (inhibition) [7] 33.9%
inactive: nuclear beta-catenin stimulation ([1]; at 10 µM) -2.4% | insulin secretion stimulation [2] 5.1% | viability decrease [3] -1% | tube area decrease [4] 15% | GLP1 secretion stimulation [5] -0.9% | inhibition of viability [6] 17.5% | viability decrease (inhibition) [8] 1.9%
-1%: nuclear beta-catenin stimulation ([1]; stimulation, at 2 µM)
